Several values for one entry are separate records, joined by “and”; a condition that tells them apart may be missing. Identical values can stand only once. The whole screen tested about 5,500 compounds, of which about 2,000 (36%) were called active. Another 18% or so got no clear call; they are omitted. No stated cut-off is given here; in the data, active means normalized growth mostly below about 0.91 (no sharp cut-off); inconclusive means no clear call, values can overlap the other calls; inactive means mostly above about 0.92. The list shows a part of the results.
Assay: chemical genetic growth profiling, strain panel (AID 1159580);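 further: tested at 20 µM; growth read once vehicle control cultures reached saturation at 30 °C; 1 = growth at the plate median or of vehicle wells; lower values mean less growth of the strain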
Details: growth OD

Measured: normalized growth

CC1(C)O[C@@H]2CC3C4CCC5=CC(=O)CCC5(C)C4(F)C(O)CC3(C)[C@]2(C(=O)CCl)O1 (stereo partly specified)
inactive: S. cerevisiae deletion strains, locus YAL013W, strain DEP1, hits give low values 0.996 | S. cerevisiae deletion strains, locus YBR021W, strain FUR4, hits give low values 1.04 | S. cerevisiae deletion strains, locus YBR229C, strain ROT2, hits give low values 1 | S. cerevisiae deletion strains, locus YCL029C, strain bik1, hits give low values 1 | S. cerevisiae deletion strains, locus YDL035C, strain GPR1, hits give low values 0.979 | S. cerevisiae deletion strains, locus YDL074C, strain BRE1, hits give low values 1.02 | S. cerevisiae deletion strains, locus YDL101C, strain DUN1, hits give low values 0.994 | S. cerevisiae deletion strains, locus YDL134C, strain PPH21, hits give low values 0.994 | S. cerevisiae deletion strains, locus YDL185W, strain tfp1, hits give low values 0.967 | S. cerevisiae deletion strains, locus YDL192W, strain arf1, hits give low values 0.986 | S. cerevisiae deletion strains, locus YDR101C, strain arx1, hits give low values 1.03 | S. cerevisiae deletion strains, locus YDR150W, strain NUM1, hits give low values 0.981 | S. cerevisiae deletion strains, locus YDR162C, strain NBP2, hits give low values 0.963 | S. cerevisiae deletion strains, locus YDR318W, strain mcm21, hits give low values 0.979 | S. cerevisiae deletion strains, locus YDR388W, hits give low values 0.996 | S. cerevisiae deletion strains, locus YDR502C, strain sam2, hits give low values 0.99 | S. cerevisiae deletion strains, locus YEL061C, strain CIN8, hits give low values 0.998 | S. cerevisiae deletion strains, locus YER110C, hits give low values 0.975 | S. cerevisiae deletion strains, locus YER155C, strain BEM2, hits give low values 1.01 | S. cerevisiae deletion strains, locus YER167W, strain BCK2, hits give low values 0.994 | S. cerevisiae deletion strains, locus YGL078C, strain dbp3, hits give low values 0.993 | S. cerevisiae deletion strains, locus YGL086W, strain mad1, hits give low values 1.01 | S. cerevisiae deletion strains, locus YGL248W, strain PDE1, hits give low values 1 | S. cerevisiae deletion strains, locus YGR078C, strain PAC10, hits give low values 1.01 | S. cerevisiae deletion strains, locus YGR135W, strain pre9, hits give low values 0.973 | S. cerevisiae deletion strains, locus YGR252W, strain gcn5, hits give low values 1.02 | S. cerevisiae deletion strains, locus YHR030C, strain SLT2, hits give low values 0.985 and 1 | S. cerevisiae deletion strains, locus YHR079C, strain IRE1 (second series), hits give low values 0.992 | S. cerevisiae deletion strains, locus YHR079C, strain IRE1, hits give low values 1 | S. cerevisiae deletion strains, locus YHR094C, strain hxt1, hits give low values 0.998 | S. cerevisiae deletion strains, locus YHR129C, strain ARP1, hits give low values 0.996 | S. cerevisiae deletion strains, locus YHR200W, strain rpn10, hits give low values 0.988 | S. cerevisiae deletion strains, locus YIL066C, strain RNR3, hits give low values 1 | S. cerevisiae deletion strains, locus YIL073C, strain SPO22, hits give low values 0.889 | S. cerevisiae deletion strains, locus YIL125W, strain kgd1, hits give low values 1.01 | S. cerevisiae deletion strains, locus YIR030C, strain dcg1, hits give low values 0.983 | S. cerevisiae deletion strains, locus YJL095W, strain BCK1, hits give low values 1.03 and 1.02 | S. cerevisiae deletion strains, locus YJL134W, strain LCB3, hits give low values 0.989 | S. cerevisiae deletion strains, locus YJL168C, strain set2, hits give low values 1 | S. cerevisiae deletion strains, locus YJL187C, strain SWE1 (second series), hits give low values 1.01 | S. cerevisiae deletion strains, locus YJR043C, strain POL32, hits give low values 1.01 | S. cerevisiae deletion strains, locus YJR066W, strain TOR1, hits give low values 0.972 | S. cerevisiae deletion strains, locus YKL009W, strain mrt4, hits give low values 0.956 | S. cerevisiae deletion strains, locus YKL068W, hits give low values 0.98 | S. cerevisiae deletion strains, locus YKL085W, strain MDH1 (second series), hits give low values 0.975 | S. cerevisiae deletion strains, locus YKL085W, strain MDH1, hits give low values 0.975 | S. cerevisiae deletion strains, locus YKL190W, strain CNB1, hits give low values 0.977 | S. cerevisiae deletion strains, locus YKR001C, strain vps1, hits give low values 1.01 | S. cerevisiae deletion strains, locus YLR039C, strain RIC1, hits give low values 0.938 | S. cerevisiae deletion strains, locus YLR058C, strain SHM2, hits give low values 0.991 | S. cerevisiae deletion strains, locus YLR102C, strain apc9, hits give low values 0.995 | S. cerevisiae deletion strains, locus YLR113W, strain HOG1, hits give low values 1.04 | S. cerevisiae deletion strains, locus YLR262C, strain YPT6, hits give low values 0.942 | S. cerevisiae deletion strains, locus YLR268W, strain sec22, hits give low values 0.99 | S. cerevisiae deletion strains, locus YLR330W, strain CHS5, hits give low values 0.996 | S. cerevisiae deletion strains, locus YLR342W, strain FKS1 (second series), hits give low values 1.01 | S. cerevisiae deletion strains, locus YLR371W, strain rom2, hits give low values 1 | S. cerevisiae deletion strains, locus YLR418C, strain cdc73, hits give low values 0.944 | S. cerevisiae deletion strains, locus YML016C, strain PPZ1, hits give low values 1 | S. cerevisiae deletion strains, locus YML032C, strain rad52, hits give low values 1.01 | S. cerevisiae deletion strains, locus YML124C, strain tub3, hits give low values 1 | S. cerevisiae deletion strains, locus YMR078C, strain ctf18, hits give low values 0.99 | S. cerevisiae deletion strains, locus YMR223W, strain ubp8, hits give low values 0.97 | S. cerevisiae deletion strains, locus YMR263W, strain SAP30, hits give low values 1 | S. cerevisiae deletion strains, locus YMR307W, strain GAS1, hits give low values 1.01 | S. cerevisiae deletion strains, locus YNL067W, strain RPL9B, hits give low values 1.02 | S. cerevisiae deletion strains, locus YNL153C, strain GIM3, hits give low values 1.06 | S. cerevisiae deletion strains, locus YNL183C, strain NPR1, hits give low values 0.972 | S. cerevisiae deletion strains, locus YNL233W, strain BNI4, hits give low values 1.04 | S. cerevisiae deletion strains, locus YNL250W, strain rad50, hits give low values 0.987 | S. cerevisiae deletion strains, locus YNL271C, strain bni1, hits give low values 0.986 | S. cerevisiae deletion strains, locus YNL298W, strain CLA4, hits give low values 0.994 | S. cerevisiae deletion strains, locus YNL307C, strain MCK1, hits give low values 0.995 | S. cerevisiae deletion strains, locus YNR052C, strain pop2, hits give low values 0.985 | S. cerevisiae deletion strains, locus YOL006C, strain TOP1, hits give low values 1.01 | S. cerevisiae deletion strains, locus YOL012C, strain htz1 0.917 | S. cerevisiae deletion strains, locus YOL147C, strain pex11, hits give low values 0.996 | S. cerevisiae deletion strains, locus YOR061W, strain CKA2, hits give low values 0.994 | S. cerevisiae deletion strains, locus YOR069W, strain VPS5, hits give low values 0.99 | S. cerevisiae deletion strains, locus YOR136W, strain idh2, hits give low values 0.995 | S. cerevisiae deletion strains, locus YOR144C, strain elg1, hits give low values 1.01 | S. cerevisiae deletion strains, locus YOR184W, strain ser1, hits give low values 0.958 | S. cerevisiae deletion strains, locus YOR231W, strain MKK1, hits give low values 1.02 | S. cerevisiae deletion strains, locus YOR316C, strain cot1, hits give low values 0.983 | S. cerevisiae deletion strains, locus YPL256C, strain CLN2, hits give low values 0.989 | S. cerevisiae deletion strains, locus YPR119W, strain clb2, hits give low values 0.997 | S. cerevisiae deletion strains, locus YPR141C, strain kar3, hits give low values 0.99 | S. cerevisiae deletion strains, locus YPR163C, strain tif3, hits give low values 0.993 | S. cerevisiae deletion strains, locus YPR167C, strain met16, hits give low values 0.984 | S. cerevisiae deletion strains, strain wtn01, hits give low values 0.987 | S. cerevisiae strains, strain wild type, hits give low values 0.994

From PubChem BioAssay AID1159580 (chemical genetic matrix, 2015)
